According to PubChem BioAssay:
Unmarked numbers belong to inactive results. Some of the results follow. Activity calls are given as the source filed them.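 Rule for the calls, unless noted: active = inhibition above the hit cutoff set in the earlier primary screen (cut at about 27% in these data); inactive = the rest.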

Experiments:
[1] = tested on: TLR4-MyD88 interaction (human), BLA complementation; assay: TLR4-MyD88 association inhibitors, retest, confirmation, cell-based, HeLa CL3-4, BLA complementation, FRET ratio (AID 941;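 active = mean inhibition across three repeat runs above about 25% carried over from the earlier screen, limit read from the data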;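 note: plate controls were DMSO only for no effect and clavulanic acid blocking BLA at full dose for full effect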); settings: CCF4 FRET ratio, at 8.4 µM, hits give high values
[2] = inhibitors of full-length beta-lactamase reporter, confirmation, artefact control for TLR4-MyD88 binding inhibitor project, cell-based, HeLa, full-length BLA, CCF4 FRET ratio (AID 1237;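 active = mean inhibition over three repeats above about 26% taken from the earlier screen, limit read from the data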;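 note: HeLa cells stably expressing beta-lactamase reporter as counterscreen for TLR4-MyD88 inhibitors; 0% = DMSO and 100% = clavulanic acid full inhibition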); settings: at 8.4 µM, hits give high values
[3] = molecular target: Protein phosphatase methylesterase 1 (Homo sapiens) (UniProt Q9Y570); assay: PME-1 inhibitor activity retest, confirmation, biochemical, fluorescence polarization, FP-Rh probe, triplicate (AID 2171); settings: recombinant PME-1, FP-Rh probe fluorescence polarization; at 5.9 µM; hits give high values;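 note: 0% = enzyme with DMSO and 100% = wells lacking PME-1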
[4] = molecular target: Bcl-2-like protein 1 (Homo sapiens) (UniProt Q07817); assay: Bcl-xL inhibitors blocking Bim BH3 binding, confirmation, counter-screen for MCL1 inhibitor project, biochemical, fluorescence polarization (AID 2166;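 active = inhibition above a cutoff equal to the mean inhibition of all tested compounds plus 3 SD, cut at about 30% in these data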); settings: GST-Bcl-xL / FITC-Bim BH3 peptide FP binding; at 10.9 µM; hits give high values
[5] = molecular target: Induced myeloid leukemia cell differentiation protein Mcl-1 (Homo sapiens) (UniProt Q07820); assay: inhibitors of MCL1 binding to BIM-BH3, confirmation, biochemical, fluorescence polarization, triplicate (AID 2168;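 active = inhibition above the average of all tested compounds plus 3 SD, cut at about 40% in these data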;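 note: 0% = DMSO wells and 100% = unlabeled Bim-BH3 control peptide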); settings: GST-MCL1 / FITC-Bim-BH3 fluorescence polarization; at 10.9 µM; hits give high values
[6] = molecular target: Platelet-activating factor acetylhydrolase (Homo sapiens) (UniProt Q13093); assay: pPAFAH (PLA2G7) enzyme inhibitors, confirmation, biochemical, fluorescence polarization, human (AID 463230;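 active = mean inhibition of the triplicate above the hit cutoff set for the earlier primary screen, cut at about 25% in these data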;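 note: 0% = enzyme with DMSO and 100% = wells lacking pPAFAH enzyme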); settings: recombinant pPAFAH, FP-Rh probe fluorescence polarization; at 3.39 µM; hits give high values
[7] = molecular target: Glutathione S-transferase omega-1 (Homo sapiens) (UniProt P78417); assay: GSTO1 inhibitor hit confirmation, counter-screen for RBBP9 inhibitor project, biochemical, fluorescence polarization, triplicate (AID 2176;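 active = inhibition above the primary screen's cutoff, its mean inhibition plus 3 SD, cut at about 35% in these data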;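 note: loss of polarization as inhibitors block binding of rhodamine sulfonate ester activity probe; 0% = GSTO1 with DMSO and 100% = wells lacking GSTO1 enzyme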); settings: recombinant GSTO1, probe fluorescence polarization; at 5.96 µM; hits give high values
[8] = molecular target: Protein-arginine deiminase type-4 (Homo sapiens) (UniProt Q9UM07); assay: human PAD4 inhibitors, confirmation, biochemical, fluorescence polarization (AID 488796;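 active = mean inhibition across replicates above the hit cutoff set by the earlier primary screen, cut at about 15% in these data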;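 note: inhibitors block active-site labeling by the probe so polarization falls; 0% = PAD4 with probe and DMSO and 100% = probe without PAD4 enzyme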); settings: recombinant PAD4, RCA probe fluorescence polarization; at 6.36 µM; hits give high values
[9] = molecular target: Platelet-activating factor acetylhydrolase IB subunit alpha1 (Homo sapiens) (UniProt Q15102); assay: PAFAH1B3 enzyme inhibitors, confirmation, biochemical, fluorescence polarization, human (AID 493032;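 active = average inhibition over triplicate runs above the hit cutoff set in the earlier primary screen, cut at about 25% in these data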;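 note: 0% = enzyme with DMSO and 100% = wells lacking PAFAH1B3 protein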); settings: recombinant PAFAH1B3, FP-Rh activity-based probe, at 3.39 µM, hits give high values
[10] = tested on: HIV-1 integrase (multimerization); assay: HIV-1 IN multimer formation enhancers, counter-screen for LEDGF/p75 integration inhibitor project, biochemical, TR-FRET (AID 1053131; in the data active = activation above about 8.9%); settings: TR-FRET HIV-1 integrase multimerization, at 7.7 µM, hits give high values
[11] = TR-FRET optical interference artefacts, confirmation, artefact control for LEDGF/p75-dependent integration inhibitor project, biochemical, HIV-1 IN multimerization (AID 1053135;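 active = inhibition above the mean over all tested compounds plus 3 SD, which no compound reached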;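 note: 0% = integrase with antibodies and DMSO and 100% = antibodies without integrase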); settings: TR-FRET optical interference counterscreen, at 7.7 µM, hits give high values
[12] = tested on: HIV-1 integrase / human LEDGF/p75 complex; assay: inhibitors of HIV-1 IN-LEDGF/p75 DNA integration, confirmation, biochemical, TR-FRET (AID 1053136; in the data active = inhibition above about 14%); settings: TR-FRET LEDGF/p75-dependent HIV-1 integration, at 3.7 µM, hits give high values
[13] = molecular target: Sphingosine 1-phosphate receptor 4 (Homo sapiens) (UniProt O95977); assay: S1P4 receptor antagonists, human, confirmation, cell-based (AID 1524; in the data active = inhibition above about 30%); settings: S1P4-expressing cell line, antagonist mode, reporter read-out; at 4.98 µM; hits give high values
[14] = molecular target: Sphingosine 1-phosphate receptor 1 (Homo sapiens) (UniProt P21453); assay: S1P1 receptor antagonists, human, counter-screen for S1P4 antagonist project, cell-based (AID 1564; in the data active = inhibition above about 40%;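 note: receptor stimulated with S1P near its EC80; 0% = agonist stimulated wells and 100% = vehicle only wells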); settings: cell-based S1P1 antagonist counterscreen, at 4.98 µM, hits give high values
[15] = KLF5 expression inhibitors, confirmation, DLD-1 cells, luminescence (AID 1834;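 active = inhibition above a set limit taken from the earlier primary screen, cut at about 63% in these data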;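 note: 0% = DMSO wells and 100% = LY294002 at 200 µM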); settings: DLD-1 KLF5 promoter firefly luciferase reporter, at 4 µM, hits give high values
[16] = cytotoxicity in rat IEC-6 cells, cytotoxicity control for KLF5 inhibitor project, cell-based, luminescence, triplicate (AID 1905; in the data active = inhibition above about 23%;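 note: cells exposed to compounds for 48 hours before viability read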); settings: IEC-6 rat intestinal cells, viability luminescence; at 4 µM; hits give high values
[17] = molecular target: Nuclear receptor coactivator 3 (Homo sapiens) (UniProt Q9Y6Q9); assay: SRC3 coactivator transcriptional activity inhibitors, confirmation, cell-based, luminescence, quadruplicate (AID 588792;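 active = mean inhibition over 43.08%, the solvent-only control mean plus 3 SD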;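 note: 0% = DMSO treated cells and 100% = gossypol at 36 µM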); settings: HEK293 GAL4-SRC3 luciferase reporter, at 3.6 µM, hits give high values
[18] = tested on: transactivating tegument protein VP16 (Human herpesvirus 1), Gal4-VP16 luciferase reporter; assay: VP16 transactivation inhibitors, counter-screen for SRC3 inhibitor project, cell-based, luminescence, high throughput (AID 588794; in the data active = inhibition above about 30%); settings: mammalian cells, VP16-driven luciferase reporter luminescence; at 3.6 µM; hits give high values
[19] = molecular target: Nuclear receptor coactivator 1 (Homo sapiens) (UniProt Q15788); assay: SRC1 coactivator transcriptional activity inhibitors, confirmation, cell-based, luminescence, quadruplicate (AID 588820;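 active = mean inhibition above 46.68%, the untreated control wells mean plus 3 SD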;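 note: 0% = DMSO wells and 100% = gossypol 36 µM treated wells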); settings: HEK293 GAL4-SRC1 luciferase reporter, at 3.6 µM, hits give high values
[20] = VP16 transactivation inhibitors, counter-screen for SRC1 inhibitor project, cell-based, luminescence, high throughput (AID 588824; in the data active = inhibition above about 25%); settings: cell-based VP16 transactivation luciferase luminescence; at 3.6 µM; hits give high values
[21] = molecular target: Photoreceptor-specific nuclear receptor (Homo sapiens) (UniProt Q9Y5X4); assay: NR2E3 agonist confirmation in cells, cell-based, luminescence, CHO-S two-hybrid (AID 624378;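 active = average inhibition above a cutoff equal to the mean inhibition of all tested compounds plus one SD, cut at about 70% in these data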;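 note: 0% = DMSO in NR2E3 cells and 100% = DMSO in cells lacking NR2E3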); settings: CHO-S mammalian two-hybrid NR2E3-NCOR, luciferase luminescence; at 3.98 µM; hits give high values
[22] = GAL4-VP16 reporter modulators, confirmation, counter-screen for NR2E3 agonist project, cell-based, luminescence, CHO-S, high throughput (AID 624379;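 active = mean inhibition above a cutoff equal to the average over all tested compounds plus one standard deviation, cut at about 70% in these data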;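 note: 0% = DMSO with VP16-transfected cells and 100% = DMSO with cells lacking VP16; higher means less reporter light so more repression of VP16 activity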); settings: CHO-S GAL4-VP16 luciferase reporter, at 3.98 µM, hits give high values
[23] = StAR promoter reporter inhibitors, counter-screen for LRH-1 inverse agonist project, cell-based, luminescence, high throughput (AID 651611; in the data active = inhibition above about 28%); settings: StAR promoter luciferase reporter counterscreen, at 3.6 µM, hits give high values
[24] = molecular target: Nuclear receptor subfamily 5 group A member 2 (Homo sapiens) (UniProt O00482); assay: LRH-1 (NR5A2) inverse agonists, retest, confirmation, cell-based, luminescence (AID 651613; in the data active = inhibition above about 42%;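 note: HEK293T cells co-transfected with LRH-1 and StAR promoter luciferase reporter; 0% = vehicle wells and 100% = parental cells lacking receptor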); settings: cell-based LRH-1 luciferase reporter, inverse agonism; at 3.6 µM; hits give high values
[25] = molecular target: Steroidogenic factor 1 (Homo sapiens) (UniProt Q13285); assay: SF1 (NR5A1) inverse agonists, counter-screen for LRH-1 inverse agonist project, cell-based, luminescence, high throughput (AID 651614; in the data active = inhibition above about 44%;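 note: cells cotransfected with StAR promoter reporter and SF1 expression vector; 0% = vehicle on cells with receptor and 100% = vehicle on cells lacking receptor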); settings: cell-based SF1 luciferase reporter, at 3.6 µM, hits give high values
[26] = VP16 transactivation reporter inhibitors, counter-screen for LRH-1 inverse agonist project, cell-based, luminescence, high throughput (AID 651615; in the data active = inhibition above about 33%); settings: Gal4-VP16 luciferase reporter cells, at 3.6 µM, hits give high values
[27] = Gal4-VP16 luciferase reporter inhibitors, counter-screen for COUP-TFII antagonist project, cell-based, luminescence, HEK293 (AID 687007; in the data active = inhibition above about 13%); settings: at 8.5 µM, hits give high values
[28] = molecular target: COUP transcription factor 2 (Homo sapiens) (UniProt P24468); assay: NR2F2 transcriptional activity inhibitors, confirmation, cell-based, luciferase reporter, HEK293, triplicate (AID 687008;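 active = mean inhibition over three repeats above a set limit taken from the earlier primary screen, cut at about 38% in these data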;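 note: 100% = cells given the luciferase reporter alone without the COUP-TF2 vector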); settings: HEK293 NGFI-A luciferase reporter, luminescence; at 8.5 µM; hits give high values

Chain of Protein phosphatase methylesterase 1 (Homo sapiens) (Q9Y570 whole entry, looked up): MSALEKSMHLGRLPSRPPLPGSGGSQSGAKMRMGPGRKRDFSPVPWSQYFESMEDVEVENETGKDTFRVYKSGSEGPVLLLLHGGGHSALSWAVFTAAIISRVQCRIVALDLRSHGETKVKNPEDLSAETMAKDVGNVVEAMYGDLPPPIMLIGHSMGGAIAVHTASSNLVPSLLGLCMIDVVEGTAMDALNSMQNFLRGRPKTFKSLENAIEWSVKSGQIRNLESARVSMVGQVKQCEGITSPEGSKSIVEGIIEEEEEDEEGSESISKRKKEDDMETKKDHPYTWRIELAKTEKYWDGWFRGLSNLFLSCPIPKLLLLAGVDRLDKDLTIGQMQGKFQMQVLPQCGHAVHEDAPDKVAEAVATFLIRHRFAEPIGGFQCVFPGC
Chain of Bcl-2-like protein 1 (Homo sapiens) (Q07817 whole entry, looked up): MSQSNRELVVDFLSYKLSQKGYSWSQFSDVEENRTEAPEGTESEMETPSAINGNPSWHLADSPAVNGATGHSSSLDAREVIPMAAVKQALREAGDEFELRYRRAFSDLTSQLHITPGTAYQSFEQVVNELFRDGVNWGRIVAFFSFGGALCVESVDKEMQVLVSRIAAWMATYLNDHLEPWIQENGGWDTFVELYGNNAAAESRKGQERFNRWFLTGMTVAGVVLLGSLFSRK
Chain of Induced myeloid leukemia cell differentiation protein Mcl-1 (Homo sapiens) (Q07820 whole entry, looked up): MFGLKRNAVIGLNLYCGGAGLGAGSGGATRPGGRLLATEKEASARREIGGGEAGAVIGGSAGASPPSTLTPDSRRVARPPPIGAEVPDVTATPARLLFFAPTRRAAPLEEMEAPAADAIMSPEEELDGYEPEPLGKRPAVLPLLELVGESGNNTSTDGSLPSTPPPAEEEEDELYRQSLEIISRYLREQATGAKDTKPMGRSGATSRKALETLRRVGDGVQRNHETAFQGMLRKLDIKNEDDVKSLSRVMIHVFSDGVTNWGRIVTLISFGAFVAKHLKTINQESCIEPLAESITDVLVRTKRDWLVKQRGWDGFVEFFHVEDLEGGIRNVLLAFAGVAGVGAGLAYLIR
Chain of Platelet-activating factor acetylhydrolase (Homo sapiens) (Q13093 whole entry, looked up): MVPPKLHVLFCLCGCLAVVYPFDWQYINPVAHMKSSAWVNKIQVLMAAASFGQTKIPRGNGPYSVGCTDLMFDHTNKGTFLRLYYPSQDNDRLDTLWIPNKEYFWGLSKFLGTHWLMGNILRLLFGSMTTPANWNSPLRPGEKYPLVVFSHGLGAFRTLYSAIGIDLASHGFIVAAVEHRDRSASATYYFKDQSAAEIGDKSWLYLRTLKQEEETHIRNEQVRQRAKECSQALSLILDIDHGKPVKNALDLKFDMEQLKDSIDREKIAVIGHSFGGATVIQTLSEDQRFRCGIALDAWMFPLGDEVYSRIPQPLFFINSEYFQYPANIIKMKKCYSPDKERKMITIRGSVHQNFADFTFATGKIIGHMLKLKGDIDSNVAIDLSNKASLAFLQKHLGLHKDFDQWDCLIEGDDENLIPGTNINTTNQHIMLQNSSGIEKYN
Chain of Glutathione S-transferase omega-1 (Homo sapiens) (P78417 whole entry, looked up): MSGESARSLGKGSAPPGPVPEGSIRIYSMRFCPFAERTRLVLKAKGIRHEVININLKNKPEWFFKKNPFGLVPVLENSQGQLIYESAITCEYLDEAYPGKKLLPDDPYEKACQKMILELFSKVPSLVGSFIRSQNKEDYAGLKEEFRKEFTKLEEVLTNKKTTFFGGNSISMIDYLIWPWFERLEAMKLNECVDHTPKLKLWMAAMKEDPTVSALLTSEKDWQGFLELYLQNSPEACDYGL
Chain of Protein-arginine deiminase type-4 (Homo sapiens) (Q9UM07 whole entry, looked up): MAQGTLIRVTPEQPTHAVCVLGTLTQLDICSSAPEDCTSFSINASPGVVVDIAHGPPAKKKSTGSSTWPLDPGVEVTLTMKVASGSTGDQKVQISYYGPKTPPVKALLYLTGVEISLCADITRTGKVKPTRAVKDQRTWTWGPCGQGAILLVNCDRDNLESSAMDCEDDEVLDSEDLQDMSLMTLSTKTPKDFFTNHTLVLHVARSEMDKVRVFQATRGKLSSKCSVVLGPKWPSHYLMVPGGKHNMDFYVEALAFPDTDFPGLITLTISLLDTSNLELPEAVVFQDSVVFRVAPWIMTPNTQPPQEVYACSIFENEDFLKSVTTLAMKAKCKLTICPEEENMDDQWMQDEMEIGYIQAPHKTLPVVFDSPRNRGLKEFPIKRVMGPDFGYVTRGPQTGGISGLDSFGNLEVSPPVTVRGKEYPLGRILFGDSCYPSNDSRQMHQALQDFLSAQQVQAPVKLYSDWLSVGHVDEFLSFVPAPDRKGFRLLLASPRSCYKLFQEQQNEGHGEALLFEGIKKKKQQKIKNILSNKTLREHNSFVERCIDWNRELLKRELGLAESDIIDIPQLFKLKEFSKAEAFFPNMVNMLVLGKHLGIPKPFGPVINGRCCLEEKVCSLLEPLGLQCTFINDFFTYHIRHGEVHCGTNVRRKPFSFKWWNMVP
Chain of Steroidogenic factor 1 (Homo sapiens) (Q13285 whole entry, looked up, the tested form may be a part): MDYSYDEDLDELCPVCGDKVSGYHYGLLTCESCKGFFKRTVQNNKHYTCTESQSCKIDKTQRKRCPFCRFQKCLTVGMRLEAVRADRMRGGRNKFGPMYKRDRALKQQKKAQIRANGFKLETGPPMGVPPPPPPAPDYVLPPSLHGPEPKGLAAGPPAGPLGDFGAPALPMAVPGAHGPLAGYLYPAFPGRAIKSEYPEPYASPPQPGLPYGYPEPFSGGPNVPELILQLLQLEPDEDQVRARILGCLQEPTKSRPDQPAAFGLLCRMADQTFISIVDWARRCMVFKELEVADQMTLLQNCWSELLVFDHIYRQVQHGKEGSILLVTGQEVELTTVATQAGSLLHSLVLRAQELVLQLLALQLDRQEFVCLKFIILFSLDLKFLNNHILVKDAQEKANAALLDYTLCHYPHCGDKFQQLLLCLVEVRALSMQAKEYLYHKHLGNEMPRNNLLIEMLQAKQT
Chain of Sphingosine 1-phosphate receptor 1 (Homo sapiens) (P21453 whole entry, looked up): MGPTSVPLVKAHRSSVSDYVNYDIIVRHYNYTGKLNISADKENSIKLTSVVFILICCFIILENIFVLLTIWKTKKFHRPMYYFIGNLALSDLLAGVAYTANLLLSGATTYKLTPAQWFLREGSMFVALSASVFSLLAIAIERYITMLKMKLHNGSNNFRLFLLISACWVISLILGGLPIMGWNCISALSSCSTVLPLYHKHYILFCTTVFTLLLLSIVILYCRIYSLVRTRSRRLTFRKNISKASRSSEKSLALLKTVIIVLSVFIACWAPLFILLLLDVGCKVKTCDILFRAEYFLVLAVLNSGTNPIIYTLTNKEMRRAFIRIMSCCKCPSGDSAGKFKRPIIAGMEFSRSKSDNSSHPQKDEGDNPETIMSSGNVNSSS
Chain of Sphingosine 1-phosphate receptor 4 (Homo sapiens) (O95977 whole entry, looked up): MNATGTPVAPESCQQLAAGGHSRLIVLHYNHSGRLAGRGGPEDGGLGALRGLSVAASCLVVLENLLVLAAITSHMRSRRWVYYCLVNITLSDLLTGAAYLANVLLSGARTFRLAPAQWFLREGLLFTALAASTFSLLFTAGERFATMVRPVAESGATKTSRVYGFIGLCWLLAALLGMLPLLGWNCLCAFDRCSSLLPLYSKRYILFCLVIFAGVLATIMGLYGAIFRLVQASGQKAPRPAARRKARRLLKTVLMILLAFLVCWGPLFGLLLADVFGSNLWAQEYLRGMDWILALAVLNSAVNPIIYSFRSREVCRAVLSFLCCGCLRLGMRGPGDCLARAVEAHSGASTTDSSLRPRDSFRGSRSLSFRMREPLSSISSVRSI
Chain of Nuclear receptor subfamily 5 group A member 2 (Homo sapiens) (O00482 whole entry, looked up): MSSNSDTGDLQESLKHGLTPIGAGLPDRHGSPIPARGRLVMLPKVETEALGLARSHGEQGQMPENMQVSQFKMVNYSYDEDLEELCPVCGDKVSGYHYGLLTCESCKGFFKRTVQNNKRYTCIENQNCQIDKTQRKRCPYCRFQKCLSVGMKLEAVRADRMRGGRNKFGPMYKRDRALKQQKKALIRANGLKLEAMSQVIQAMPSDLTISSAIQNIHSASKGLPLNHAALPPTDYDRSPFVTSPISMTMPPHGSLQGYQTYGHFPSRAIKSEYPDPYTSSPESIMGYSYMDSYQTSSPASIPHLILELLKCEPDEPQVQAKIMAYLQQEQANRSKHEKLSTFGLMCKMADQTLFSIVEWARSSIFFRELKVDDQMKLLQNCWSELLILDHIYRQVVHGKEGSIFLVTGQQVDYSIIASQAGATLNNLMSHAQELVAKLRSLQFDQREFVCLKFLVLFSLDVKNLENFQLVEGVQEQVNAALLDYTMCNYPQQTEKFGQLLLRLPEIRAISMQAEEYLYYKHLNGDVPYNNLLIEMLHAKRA
Chain of Photoreceptor-specific nuclear receptor (Homo sapiens) (Q9Y5X4 whole entry, looked up, the tested form may be a part): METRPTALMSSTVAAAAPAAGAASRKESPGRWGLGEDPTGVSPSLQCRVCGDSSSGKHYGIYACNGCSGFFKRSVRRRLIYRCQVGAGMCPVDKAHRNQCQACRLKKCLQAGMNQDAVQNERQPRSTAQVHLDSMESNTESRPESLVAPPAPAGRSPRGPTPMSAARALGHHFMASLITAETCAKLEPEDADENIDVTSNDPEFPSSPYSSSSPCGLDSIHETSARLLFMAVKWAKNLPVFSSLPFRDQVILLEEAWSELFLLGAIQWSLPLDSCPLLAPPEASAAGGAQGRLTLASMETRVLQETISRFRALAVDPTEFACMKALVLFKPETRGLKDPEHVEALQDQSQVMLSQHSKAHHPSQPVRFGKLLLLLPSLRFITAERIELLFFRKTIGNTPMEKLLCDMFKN
Chain of Platelet-activating factor acetylhydrolase IB subunit alpha1 (Homo sapiens) (Q15102 whole entry, looked up): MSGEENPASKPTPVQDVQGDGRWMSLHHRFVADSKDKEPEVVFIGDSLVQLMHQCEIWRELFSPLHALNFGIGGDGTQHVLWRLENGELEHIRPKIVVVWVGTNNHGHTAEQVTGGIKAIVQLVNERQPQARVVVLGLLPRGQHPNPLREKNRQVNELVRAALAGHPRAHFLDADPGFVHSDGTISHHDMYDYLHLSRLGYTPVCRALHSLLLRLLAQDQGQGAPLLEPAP

COc1ccc(CN2CCN(c3ccccc3F)CC2)c(OC)c1
inhibition [1]: -8.64%
inhibition [2]: 4.55%

Cc1ccc(S(=O)(=O)N2CCCCC2)cc1NC(=O)CN1CC=C(c2ccccc2)CC1
inhibition [3]: 85.5% (active)

Cc1ccc(C(O)P(=O)(Oc2ccccc2)Oc2ccccc2)cc1 (centres undefined)
inhibition [3]: 59.9% (active)

O=c1[nH]c(=S)[nH]c(O)c1N=Nc1cc(S(=O)(=O)Nc2ccc(Cl)cc2)ccc1Cl
inhibition [3]: 40.5% (active)

Oc1ccc(/C=N/NP(=S)(c2ccccc2)c2ccccc2)c(O)c1O
inhibition [3]: -8.43%

O=[N+]([O-])c1ccc(NCc2ccccc2)c2nonc12
inhibition [3]: 50.5% (active)

COc1cccc(N2C(=O)NC(=O)/C(=C\c3cn(C)c4ccccc34)C2=O)c1
inhibition [4]: 189% (active)

O=C1NC(=O)N(c2ccccc2)C(=O)/C1=C/c1ccc([N+](=O)[O-])s1
inhibition [4]: 36.9% (active)
inhibition [5]: 66.3% (active)
inhibition [6]: 44% (active)

CCOC(=O)c1c(N)n(Cc2ccccc2)c2nc3ccccc3nc12
inhibition [7]: 13.8%
inhibition [8]: -4.66%
inhibition [9]: 8.51%
activation [10]: -0.51%
inhibition [11]: 2.59%
inhibition [12]: -1.64%

NP(=O)(OCCCCc1ccccc1)Oc1ccccc1Cl (centres undefined)
inhibition [3]: 47.4% (active)

CN1/C(=C\C=C\C2=[N+](C)c3ccc4ccccc4c3C2(C)C)C(C)(C)c2ccccc21
inhibition [3]: 79.1% (active)

COc1ccc(N2C(=O)/C(=C/c3ccco3)C(=O)NC2=S)cc1
inhibition [4]: 50.7% (active)
inhibition [5]: 55.3% (active)
inhibition [6]: 17.3%

CN(C)C1(c2nnnn2CCOC(=O)Nc2ccc(Cl)cc2)CCCCC1
inhibition [3]: 25%

CC(C)CCOP(N)(=O)Oc1ccccc1Cl (centres undefined)
inhibition [3]: 42.3% (active)

CN(C)CC1Oc2ccccc2OC1(O)c1ccccc1 (centres undefined)
inhibition [13]: 100% (active)
inhibition [14]: 23.3%

O=C1NC(=O)N(Cc2ccco2)C(=O)/C1=C\c1ccc(-c2ccc(F)cc2)o1
activation [10]: 1.86%
inhibition [11]: -6.88%
inhibition [12]: 11.9%

COc1cccc(OC)c1C1=NCC(=O)Nc2c1oc1ccc(Br)cc21
inhibition [3]: 52.8% (active)

CCCCCCCCCCCCn1ccc(=N)cc1
inhibition [15]: 62.6% (active)
inhibition [16]: 46.8% (active)
inhibition [17]: 67.6% (active)
inhibition [18]: 78.8% (active)
inhibition [19]: 53.8% (active)
inhibition [20]: 78.9% (active)
inhibition [21]: 99.7% (active)
inhibition [22]: 86.7% (active)
inhibition [23]: 74.4% (active)
inhibition [24]: 101% (active)
inhibition [25]: 92.7% (active)
inhibition [26]: 89.8% (active)
inhibition [27]: 14.2% (active)
inhibition [28]: 76.4% (active)
